Out of some 85,000 compounds screened, about 440 (0.52%) showed an effect of 50% or more. The sample as a whole holds a higher share of strong results than the screen did.
Experiment: In vitro enzyme assay to detect hydrolysis of chlorophenol red-beta-D-[…] directly proportional to the number of Toxoplasma stably expressing beta-galactosidase
Assay type: functional, organism-based, Toxoplasma gondii
Set-up: scale not given: in the data most compounds retested in dose-response had high values

| SMILES | Percent Effect (50 µM) | Percent Effect (10 µM) |
| --- | --- | --- |
| CC(c1nc(C2CC2)no1)N1CCN(CC(=O)N2CCOCC2)CC1 (configuration not stated) |  | 3.194% |
| CCC(C)(NCc1cc(F)ccc1F)C(N)=O (configuration not stated) | -22.31% |  |
| CCN(CC)S(=O)(=O)N1CCNCC1 | -3.294% |  |
| CCOC(=O)C(O)c1cc(Br)c2c(c1)OCO2 (configuration not stated) | 60.1% |  |
| Cn1nnc2c(N3CCCCC3)ncnc21 | -0.3233% |  |
| Cc1c(S(=O)(=O)N2CCOCC2)cc2c(C)cc(=O)n3c2c1CCC3 |  | 70.37% |
| Cc1nc(CC(=O)N[C@H]2CC[C@H]2N)cs1 | 7.419% |  |
| CC(C)c1nc2c(n1C)CCN(Cc1cccc(C(N)=O)c1)C2 |  | -1.993% |
| COc1c(C)cnc(CNC(=O)NC2CC2)c1C | 8.679% |  |
| Cc1nnc2n1N=C(c1ccccc1)CS2 | 84.29% |  |
| Cc1ccc(C(=O)NCCCNCCCN(C)C)cn1 | 99.75% |  |
| Cc1ccccc1CC(=O)N(C)C | -4.007% |  |
| COCC(C)(CCO)NCc1cccc(F)c1 (configuration not stated) | 2.377% |  |
| COCCC(=O)N(C)C(C)Cc1ncccc1C (configuration not stated) | -3.603% |  |
| N[C@H]1CC[C@@H](n2cc(Br)cn2)CC1 | 5.491% |  |
| CC1(C)CC(=O)CN1C(=O)c1cc(Cl)c2c(c1)OCO2 | 7.211% |  |

| SMILES | Percent Effect (50 µM) | Percent Effect (10 µM) |
| --- | --- | --- |
| N#CCCNC(=O)CN1CCCCC1 | -2.214% |  |
| CN(Cc1noc(C2CC2)n1)C1CCN(Cc2cccc(F)c2F)C1 (configuration not stated) |  | 67.09% |
| CSc1ccc(CNc2ccn(CCC(N)=O)n2)cc1 | -4.331% |  |
| CCN1CCCN(c2ccccn2)CC1 | 3.404% |  |
| COc1cccc(CO)c1C | -13.36% |  |
| NC(=O)c1cc(N2CCCC2)nc2ccccc12 | 2.977% |  |
| Cc1cncc(C(=O)Nc2sc(C)cc2C(N)=O)c1 | 2.925% |  |
| c1ccc(-c2noc(CN3CCOC(Cn4cccn4)C3)n2)nc1 (configuration not stated) |  | 4.093% |
| CC(NC(=O)c1ccc(Cl)cc1)c1nnc(SCC(N)=O)n1C (configuration not stated) |  | 10.17% |
| CCCN1CCC(C(N)=O)CC1 | -22.14% |  |
| NC(=O)NC(=O)CSc1ncccn1 | -2.425% |  |
| CCOc1cc(CNCc2ccccn2)ccc1O | 12.08% |  |
| Cn1nc2c(cc1=O)CN(c1ncnc3sccc13)CC2 |  | 80.8% |
| NC(=O)c1cncc(-c2ccc(F)cc2Cl)c1 | 3.051% |  |
| CCC(C)Oc1ccc(CNCCNC(C)=O)cc1Cl (configuration not stated) |  | 19.61% |
| COc1c(C)cnc(CN(C)C2CCN(C3CCOCC3)CC2)c1C |  | 16.07% |

From ChEMBL document CHEMBL3988442, “University of Dundee, Small-Polar-MMV Screening Library” (2021)
